Among the data in PubChem BioAssay are growth inhibition, inhibition and outcome values, retold here.

Each structure is given as a SMILES string. Unmarked numbers belong to inactive results. For some of these results: Measured potencies and affinities stand elsewhere. Calls of active or inactive are those of the source. Unless noted, the rule behind the calls is not given here.

The nature of assay [1]: antimalarial activity against Dd2 strain (AID 2302;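 active = growth inhibition above 50% at the single 2 µM test dose, taken to imply half-maximal potency below 2 µM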;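 note: 0% = DMSO untreated growth and 100% = chloroquine plus artemisinin killed control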). To be noted: P. falciparum Dd2 in RBCs, LDH growth readout, 72 h; at 2 µM; hits give high values.
Assay [2] is described as follows: HepG2 cytotoxicity, primary screen, cytotoxicity control for P. falciparum antimalarial project, cell-based, ATP luminescence (AID 2303;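 active = inhibition above 50%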;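 note: 0% = DMSO wells and 100% = digitonin-killed cells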). To be noted: HepG2 viability, 24-48 h, at 10 µM, hits give high values.
The target of assay [3] is L-lactate dehydrogenase (Plasmodium falciparum (isolate CDC / Honduras)) (UniProt Q27743). Briefly: PfLDH activity inhibition – cell lysate, 3D7 strain, counter-screen for P. falciparum growth inhibition project (AID 2304).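 Note: 0% = vehicle and 100% = reference inhibitor.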 The conditions noted are these: P. falciparum 3D7 crude extract, LDH APAD/NBT absorbance; at 2 µM; hits give high values. (Counterscreens check selectivity or assay interference.)
Sequence of L-lactate dehydrogenase (Plasmodium falciparum (isolate CDC / Honduras)) (Q27743 whole entry, looked up): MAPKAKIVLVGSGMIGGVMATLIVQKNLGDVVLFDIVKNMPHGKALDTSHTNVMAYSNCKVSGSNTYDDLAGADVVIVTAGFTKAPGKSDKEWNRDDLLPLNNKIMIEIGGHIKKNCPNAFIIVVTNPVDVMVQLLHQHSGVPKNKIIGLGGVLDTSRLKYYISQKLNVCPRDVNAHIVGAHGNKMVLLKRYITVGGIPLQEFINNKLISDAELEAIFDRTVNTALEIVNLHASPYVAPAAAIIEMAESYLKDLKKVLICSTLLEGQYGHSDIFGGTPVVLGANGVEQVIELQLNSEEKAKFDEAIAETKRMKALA

Assay [4] in a line: inhibition of 3D7 malaria parasite growth – strain 3D7 (AID 2306).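 Note: 0% = DMSO wells and 100% = chloroquine plus artemisinin control wells.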 The conditions noted are these: P. falciparum 3D7 erythrocytic growth, LDH absorbance, 72 h; at 2 µM; hits give high values.
The target in assay [5] is Calcium-dependent protein kinase 1 (Plasmodium falciparum (isolate 3D7)) (UniProt P62344). Briefly: PfCDPK1 kinase inhibitors, biochemical, TCAMS library (AID 1159585; cut-off not given, nearly all actives have IC50 up to about 0.98 µM;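 note: inhibitors leave more ATP so luminescence rises with inhibition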). To be noted: recombinant PfCDPK1, Kinase-Glo ATP depletion luminescence. Background: Kinase-Glo measures the ATP left after a reaction by luminescence.
Sequence of Calcium-dependent protein kinase 1 (Plasmodium falciparum (isolate 3D7)) (P62344 whole entry, looked up): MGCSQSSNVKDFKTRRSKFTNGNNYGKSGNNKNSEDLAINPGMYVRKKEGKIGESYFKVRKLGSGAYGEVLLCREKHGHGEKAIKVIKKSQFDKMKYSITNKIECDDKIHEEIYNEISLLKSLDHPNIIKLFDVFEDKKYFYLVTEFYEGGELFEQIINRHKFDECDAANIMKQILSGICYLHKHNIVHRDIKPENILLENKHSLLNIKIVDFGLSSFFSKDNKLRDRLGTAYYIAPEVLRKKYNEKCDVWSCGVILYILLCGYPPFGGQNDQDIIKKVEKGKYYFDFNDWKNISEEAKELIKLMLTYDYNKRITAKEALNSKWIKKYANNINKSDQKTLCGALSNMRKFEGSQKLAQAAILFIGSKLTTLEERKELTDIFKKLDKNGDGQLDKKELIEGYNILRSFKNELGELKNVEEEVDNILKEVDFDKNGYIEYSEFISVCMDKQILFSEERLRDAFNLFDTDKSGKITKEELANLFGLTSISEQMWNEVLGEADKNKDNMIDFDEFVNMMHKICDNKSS
Assay [6] addresses Plasmodium falciparum protein kinase 6 (PK6, PF3D7_1337100) (UniProt Q8IDW1). Briefly: PfPK6 kinase inhibitors, biochemical, TCAMS library (AID 1159586). The conditions noted are these: recombinant PfPK6, Kinase-Glo ATP depletion luminescence.
For assay [7], the target named is Protein kinase 7 (PK7), Plasmodium falciparum 3D7 (PF3D7_0213400) (UniProt Q7YTF7). The assay is described as follows: inhibition of Plasmodium PK7 catalytic activity – biochemical, TCAMS antimalarial set, Kinase-Glo luminescence (AID 1159587). To be noted: recombinant PfPK7, Kinase-Glo ATP depletion luminescence.
Sequence of Protein kinase 7 (PK7), Plasmodium falciparum 3D7 (PF3D7_0213400) (Q7YTF7 1-343): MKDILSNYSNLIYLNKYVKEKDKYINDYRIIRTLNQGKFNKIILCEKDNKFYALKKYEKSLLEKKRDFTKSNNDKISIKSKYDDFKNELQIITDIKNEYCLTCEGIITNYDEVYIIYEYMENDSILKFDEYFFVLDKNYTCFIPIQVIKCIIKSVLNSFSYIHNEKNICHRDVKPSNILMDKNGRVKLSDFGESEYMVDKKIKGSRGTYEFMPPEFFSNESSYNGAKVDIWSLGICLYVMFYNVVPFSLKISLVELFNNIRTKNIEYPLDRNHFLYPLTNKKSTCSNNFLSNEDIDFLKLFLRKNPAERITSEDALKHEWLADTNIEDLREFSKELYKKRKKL
In assay [8] the target is Calcium-dependent protein kinase 4 (Plasmodium falciparum (isolate 3D7)) (UniProt Q8IBS5). The assay is described as follows: PfCDPK4 kinase inhibitors, biochemical, TCAMS library (AID 1159588; cut-off not given, nearly all actives have IC50 up to about 0.91 µM). To be noted: recombinant PfCDPK4, Kinase-Glo ATP depletion luminescence.
Sequence of Calcium-dependent protein kinase 4 (Plasmodium falciparum (isolate 3D7)) (Q8IBS5 whole entry, looked up): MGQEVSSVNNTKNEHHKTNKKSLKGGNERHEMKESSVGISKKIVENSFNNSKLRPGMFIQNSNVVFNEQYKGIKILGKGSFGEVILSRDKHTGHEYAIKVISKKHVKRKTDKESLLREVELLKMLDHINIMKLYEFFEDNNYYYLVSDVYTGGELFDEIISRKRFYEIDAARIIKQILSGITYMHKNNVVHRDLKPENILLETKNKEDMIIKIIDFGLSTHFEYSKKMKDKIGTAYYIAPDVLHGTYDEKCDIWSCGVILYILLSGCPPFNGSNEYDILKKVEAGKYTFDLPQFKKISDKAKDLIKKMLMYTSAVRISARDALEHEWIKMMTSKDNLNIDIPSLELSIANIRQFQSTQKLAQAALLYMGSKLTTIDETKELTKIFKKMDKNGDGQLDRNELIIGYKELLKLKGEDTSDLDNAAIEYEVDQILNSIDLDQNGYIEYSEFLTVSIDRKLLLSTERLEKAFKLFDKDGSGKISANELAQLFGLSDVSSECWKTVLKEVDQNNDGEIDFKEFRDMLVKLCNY

Sequence of Plasmodium falciparum protein kinase 6 (PK6, PF3D7_1337100) (Q8IDW1 1-305): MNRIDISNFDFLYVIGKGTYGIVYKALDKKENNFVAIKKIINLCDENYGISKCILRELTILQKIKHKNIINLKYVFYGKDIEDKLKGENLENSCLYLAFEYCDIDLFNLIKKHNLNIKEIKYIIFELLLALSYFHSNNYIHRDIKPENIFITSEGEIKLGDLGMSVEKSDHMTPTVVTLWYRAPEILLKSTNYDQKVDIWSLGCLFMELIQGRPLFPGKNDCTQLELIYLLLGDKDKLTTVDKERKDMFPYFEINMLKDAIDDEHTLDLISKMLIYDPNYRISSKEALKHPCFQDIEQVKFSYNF

With `Cc1[nH]cnc1CSCCNC(=NCCCCCCCCN=C(NC#N)NCCSCc1nc[nH]c1C)NC#N`, the growth inhibition in assay [1] is 48%; in assay [4], 81% (active). Besides, the inhibition (as a rule, the change of the read-out against control, counted positive when it falls) in assay [2] is 1%; in assay [3] it was 0%. Further, the outcome in assay [5], in assay [6], in assay [7] and in assay [8] was inactive.
Regarding `O=S(=O)(c1cccc(Cl)c1F)N(CCC(O)(C(F)(F)F)C(F)(F)F)Cc1cccc(O)c1`, the growth inhibition in assay [1] was 86% (active); in assay [4], 100% (active). For the same molecule, the inhibition was -5% in assay [2] and 0% in assay [3]. Further, the result in assay [5], in assay [6], in assay [7] and in assay [8] was inactive.
For the molecule `CNCCNc1nccc(N2CCc3ncnc(Nc4ccc(OCc5cccc(F)c5)c(Cl)c4)c3C2)n1`, the figures for the growth inhibition in assay [1] and in assay [4] were 98% (active) and 100% (active), respectively. Besides, the inhibition was 30% in assay [2] and -4% in assay [3]. In addition, the outcome in assay [5], in assay [6], in assay [7] and in assay [8] was inactive.
Consider `O=C(Cc1ccccc1)NC(CCN1CCC(N(C2CC2)S(=O)(=O)c2cccc(C(F)(F)F)c2)CC1)c1ccc(Cl)c(Cl)c1` (stereo not given), for which the figures for the growth inhibition in assay [1] and in assay [4] were 27% and 85% (active), respectively. The inhibition in assay [2] was 19%; in assay [3], 6%. In addition, the result in assay [5], in assay [6], in assay [7] and in assay [8] was inactive.
Take `COc1cc(Nc2ccnc3ccc(C(F)(F)F)cc23)cc(OC)c1OC`: the growth inhibition in assay [1] is 100% (active); in assay [4], 101% (active). For the same molecule, the inhibition in assay [2] is 15%; in assay [3], 1%. The outcome in assay [5], in assay [6], in assay [7] and in assay [8] was inactive.
Turning to `O=C(/C=C/c1ccc(Cl)c(Cl)c1)NCCCCCCN1CCCN(C(=O)Nc2ccc(C(F)(F)F)cc2)CC1`, the growth inhibition in assay [1] was 25%; in assay [4], 100% (active). In addition, the results for the inhibition in assay [2] and in assay [3] were 47% and -8%, respectively. Moreover, the result in assay [5], in assay [6], in assay [7] and in assay [8] was inactive.
For the molecule `Cc1cc(O)c(C(C)C)cc1C1(c2cc(C(C)C)c(O)cc2C)OC(=O)c2ccccc21`, the growth inhibition was 18% in assay [1] and 95% (active) in assay [4]. For the same molecule, the values for the inhibition in assay [2] and in assay [3] were 8% and -3%, respectively. For the same molecule, the result in assay [5], in assay [6], in assay [7] and in assay [8] was inactive.
Consider `Cn1cnc(CCNC(=O)c2ccc(-c3ccc(-c4nc5ccc(F)cc5[nH]4)cc3)cc2)c1`, for which the growth inhibition is 15% in assay [1] and 92% (active) in assay [4]. In addition, the results for the inhibition in assay [2] and in assay [3] were 17% and 0%, respectively. Further, the outcome in assay [5], in assay [6], in assay [7] and in assay [8] was inactive.
In the case of `Oc1cccc(CNCCCN(Cc2ccccc2)c2ccccc2)c1`, the figures for the growth inhibition in assay [1] and in assay [4] were 97% (active) and 99% (active), respectively. The values for the inhibition in assay [2] and in assay [3] were 7% and -6%, respectively. For the same molecule, the outcome in assay [5], in assay [6], in assay [7] and in assay [8] was inactive.
On to `Cn1c(NC(=O)C2CCCN(C(=O)c3ccc(O)c(-c4ccc(Cl)c(Cl)c4)c3)C2)nc2ccccc21` (stereo not given), for which the growth inhibition in assay [1] is 99% (active); in assay [4], 98% (active). Moreover, the inhibition in assay [2] is 0%; in assay [3] it was -3%. Besides, the outcome in assay [5], in assay [6], in assay [7] and in assay [8] was inactive.
For `COc1ccc(C(=O)C2CCN(CCCCNC(=O)c3ccc(NC(=O)c4cc(Cl)cc(Cl)c4)cc3)CC2)cc1`, the growth inhibition in assay [1] was 84% (active); in assay [4], 100% (active). Also, the inhibition in assay [2] is 35%; in assay [3], 5%. Also, the outcome in assay [5], in assay [6], in assay [7] and in assay [8] was inactive.
For `c1ccc2c(Nc3ccc(Oc4ccc(Nc5c6ccccc6nc6ccccc56)cc4)cc3)c3ccccc3nc2c1`, the growth inhibition in assay [1] was 99% (active); in assay [4], 101% (active). For the same molecule, the figures for the inhibition in assay [2] and in assay [3] were 21% and -2%, respectively. Also, the outcome in assay [5], in assay [6], in assay [7] and in assay [8] was inactive.
Regarding `CC(C)C1=C[C@H]2C[C@]3(C4OCCO4)[C@@H]4CC[C@@H](C)[C@H]4C[C@@]2(COCc2cccc(C#N)c2)[C@]13C(=O)OC(c1ccccc1)c1ccccc1`, the growth inhibition was 92% (active) in assay [1] and 88% (active) in assay [4]. The values for the inhibition in assay [2] and in assay [3] were -5% and 8%, respectively. Also, the outcome in assay [5], in assay [6], in assay [7] and in assay [8] was inactive.
As for `COc1cccc(C(=O)NCCc2cccc(Cl)c2)c1Oc1ccccc1`, the growth inhibition in assay [1] was 90% (active); in assay [4], 97% (active). Also, the inhibition in assay [2] is 28%; in assay [3], -1%. Moreover, the outcome in assay [5], in assay [6], in assay [7] and in assay [8] was inactive.
Take `COc1ccc(NC(=O)Nc2ccc(-c3ccccc3)cc2)cc1Cn1cnc(N2CCCNCC2)cc1=O`: the growth inhibition in assay [1] was 38%; in assay [4], 101% (active). In addition, the inhibition in assay [2] was 24%; in assay [3] it was 8%. The result in assay [5], in assay [6], in assay [7] and in assay [8] was inactive.
With `COc1cc2nc(Cl)nc(Nc3ccncc3)c2cc1OC`, the results for the growth inhibition in assay [1] and in assay [4] were 33% and 86% (active), respectively. Further, the inhibition in assay [2] was 11%; in assay [3] it was -2%. Also, the outcome in assay [5], in assay [6], in assay [7] and in assay [8] was inactive.
As for `COc1ccccc1-c1csc(C(=O)NC2CCCCN(Cc3ccc(C(C)(C)C)cc3)C2)c1` (stereo not given), the growth inhibition is 8% in assay [1] and 99% (active) in assay [4]. Further, the results for the inhibition in assay [2] and in assay [3] were 13% and -5%, respectively. Moreover, the result in assay [5], in assay [6], in assay [7] and in assay [8] was inactive.
Turning to `COc1ccc2nccc([C@@H](O)CN3CCC(NCCc4c[nH]c5ccccc45)CC3)c2c1`, the growth inhibition is 77% (active) in assay [1] and 98% (active) in assay [4]. For the same molecule, the inhibition in assay [2] was 0%; in assay [3], -7%. Also, the result in assay [5], in assay [6], in assay [7] and in assay [8] was inactive.
Consider `O=C(NC1CCN(Cc2ccc3c(c2)OCCO3)CC1)c1ccc(-c2cccc(C(F)(F)F)c2)s1`, for which the growth inhibition was 35% in assay [1] and 100% (active) in assay [4]. Moreover, the inhibition in assay [2] is 99% (active); in assay [3] it was 5%. Besides, the outcome in assay [5], in assay [6], in assay [7] and in assay [8] was inactive.
`COc1cc(C(=O)N2CC[C@@H](CCN3CCC4(CC3)CN(S(C)(=O)=O)c3ccccc34)C[C@H]2Cc2ccc(Cl)c(Cl)c2)cc(OC)c1OC`: the growth inhibition is 99% (active) in assay [1] and 101% (active) in assay [4]. Moreover, the inhibition in assay [2] was 29%; in assay [3], 4%. Further, the result in assay [5], in assay [6], in assay [7] and in assay [8] was inactive.
